Measured values taken from PubChem BioAssay AID2391 (Southern Research Specialized Biocontainment Screening …, 2010).
The whole screen tested about 310,000 compounds, of which about 410 (0.13%) were called active. Not shown: some 2% with an inconclusive outcome. How the calls were made is not given here. Not all results are given here. Results with a measured potency or affinity are listed apart.

Experiment: inhibition of RSV-induced cytopathic effect – HEp-2 cells, primary 10 µM value included (AID 2391)
Details: at 10 µM, stronger effect = higher value

CPE inhibition, inactive:
c1ccc(-n2cc(CN3CCCC3)c(-c3ccc4c(c3)OCO4)n2)cc1 5.52%
Cc1ccc(NC(=O)c2sc(N)nc2-c2ccc([N+](=O)[O-])cc2)cc1C -0.73%
Cc1ccccc1C(=O)NC(C)C(c1cccs1)N1CCOCC1 (stereo not given) -0.28%
Cc1nn(-c2ccccc2)c2nc(N)c(C#N)c(-c3ccc(O)c(O)c3)c12 39.2%
Cc1nn(-c2ccc(F)cc2)c2nc(N)c(C#N)c(-c3ccc(O)c(O)c3)c12 0.04%
Cc1ccc(C)c2c1cc(C)c1nnc(SCC(=O)NCc3ccc4c(c3)OCO4)n12 2.14%
CCOC(=O)/C(C#N)=C/c1c(N2CCN(c3ccc(OC)cc3)CC2)nc2c(C)cccn2c1=O 7.79%
Cc1ccc(N2CC(O)Cn3c2nc2c3c(=O)n(C)c(=O)n2C)cc1 (stereo not given) 0.84%
Cc1csc(NC(=O)CSc2nnc(C)c(=O)n2N)n1 -0.18%
NNC(=O)c1[nH]c(-c2ccccc2)cc1-c1ccccc1 0.95%
O=C1c2ccccc2C(Nc2ccc3c(c2)OCO3)N1Cc1ccc2c(c1)OCO2 (stereo not given) 13.8%
O=C1c2ccccc2C(Nc2ccccc2)N1Cc1ccc2c(c1)OCO2 (stereo not given) 8.65%
C/C=C/C(=O)Nc1nnc(-c2ccccc2C)s1 0.32%
CCOc1cccc(C(=O)Nc2ccccc2C(=O)N2CCN(C)CC2)c1 -0.42%
CC(CC(=O)Nc1nccs1)c1ccccc1 (stereo not given) -0.09%
O=C(c1cccc(S(=O)(=O)N2CCc3ccccc32)c1)N1CCc2ccccc2C1 7.22%
COc1cc2c(cc1OC)CN(C(=O)c1cccc(S(=O)(=O)N(C)C)c1)CC2 1.79%
O=C(C1CC(=O)N(c2ccc(F)cc2)C1)N1CCOCC1 (stereo not given) 3.24%
Cn1c(O)c(/C=C2\C=Nc3ccccc32)sc1=Nc1ccc(C(=O)O)cc1 1.42%
C/C(=N\NC(=O)c1ccc(NS(=O)(=O)c2cccs2)cc1)c1ccccc1 -0.3%
C/C(=N\NC(=O)c1ccc(NS(=O)(=O)c2cccs2)cc1)c1ccncc1 3.91%
CC(C)=CCCC(C)CN1CCC(n2nccc2NC(=O)c2ccc3c(c2)OCO3)CC1 (stereo not given) -0.22%
O=C(CCCn1c(=O)c2sccc2n(Cc2ccc(F)cc2)c1=O)NCc1ccco1 -0.44%
O=C(NCc1ccco1)c1ccc(Cn2c(=O)c3ccccc3n(Cc3cccc(Cl)c3)c2=O)cc1 18.6%
O=C(NCc1ccco1)c1ccc(Cn2c(=O)c3ccccc3n(Cc3cccc(F)c3)c2=O)cc1 4.05%
N#Cc1ccccc1Cn1c(=O)n(Cc2ccc(C(=O)NCc3ccco3)cc2)c(=O)c2sccc21 2.1%
N#Cc1ccccc1Cn1c(=O)n(Cc2ccc(C(=O)NCc3ccco3)cc2)c(=O)c2ccccc21 2.54%
COCCCNC(=O)c1ccc(Cn2c(=O)c3ccccc3n(Cc3cc(C)ccc3C)c2=O)cc1 1.91%
O=C(NCc1ccco1)c1ccc2c(=O)n(-c3ccccc3)c(=O)n(Cc3cccc(F)c3)c2c1 0.67%
COCCCNC(=O)c1ccc(Cn2c(=O)c3ccccc3n(Cc3ccccc3C)c2=O)cc1 1.4%
CCN1CCCC1CNC(=O)Cn1ncc2c(=O)oc3ccc(C)cc3c21 (stereo not given) 2.08%
Cc1ccccc1/C=N\NC(=O)c1ccc(Cn2cccn2)o1 1.85%
O=c1nc2ccccc2c2n1CC(CN1CCN(c3ccc(F)cc3)CC1)N2 (stereo not given) -0.72%
CCCOc1ccccc1C1NC(=O)NC(C)=C1C(=O)OCCOCC (stereo not given) -0.41%
CCC(C)c1ccccc1NC(=S)Nc1cccnc1 (stereo not given) 3.94%
Cc1ccc(N2C(=O)N(C(C)C)C(C)(C)CC2(C)O)cc1 (stereo not given) 2.14%
O=C(c1cccc(Cl)c1)C1CCCN(C(=O)c2ccoc2)C1 (stereo not given) -0.58%
O=c1cc(-c2ccc(O)c(O)c2)oc2cc(O)c(C3OC(CO)C(O)C(O)C3O)c(O)c12 (stereo not given) 0.47%
O=c1cc(-c2ccc(O)cc2)oc2c(C3O[C@H](CO)[C@@H](O)[C@H](O)[C@H]3O)c(O)cc(O)c12 (stereo not given in full) -1.94%
COc1ccc(OC)c(NC2c3ncccc3C(=O)N2Cc2ccco2)c1 (stereo not given) 6.51%
O=C1c2cccnc2C(Nc2cccc(F)c2)N1Cc1ccco1 (stereo not given) 12%
O=C1c2cccnc2C(Nc2ccccc2Br)N1Cc1ccco1 (stereo not given) 4.55%
COc1cc(NC2c3ncccc3C(=O)N2Cc2ccco2)cc(OC)c1 (stereo not given) 9.47%
CCCOc1ccc(CN(C(=O)c2cccc(OC)c2)C2CCS(=O)(=O)C2)cc1 (stereo not given) 0.38%
CC(O)CNc1nc2ccccc2n1CC(=O)NCC(F)(F)F (stereo not given) 0.4%
O=C(Oc1ccc(C(=S)N2CCOCC2)cc1)c1ccc([N+](=O)[O-])cc1[N+](=O)[O-] 1.71%
O=C(COc1ccc(F)cc1Cl)Nc1ccc(S(=O)(=O)Nc2nccs2)cc1 -1.6%
CC(C)(C)c1cc(CNC2CS(=O)(=O)C[C@@H]2O)cc(C(C)(C)C)c1O (stereo not given in full) 0.68%
Cc1cc(Nc2cccc(Cl)c2)c2ccccc2n1 11%
COC(=O)c1cccc(Nc2nc3ccccc3nc2C)c1 7.1%
CCOc1ccc(-c2c(C(=O)N/N=C/C3CC=CCC3)nnn2-c2nonc2N)cc1 (stereo not given) 0.26%
CN1c2ccccc2C(C)(C)C12CC(CCl)=NO2 (stereo not given) 0.62%
CC1=NOC2(C1)N(C)c1ccccc1C2(C)C (stereo not given) -0.95%
CCN(CC)S(=O)(=O)c1ccc(C2=NOC3(C2)N(C)c2ccccc2C3(C)C)cc1 (stereo not given) 49.6%
CN1c2ccccc2C(C)(C)C12CC(c1ccc(Cl)c(S(=O)(=O)N3CCCC3)c1)=NO2 (stereo not given) 3.21%
COC(=O)COc1ccc(S(=O)(=O)NCc2ccc3c(c2)OCO3)cc1C 1.14%
CCCC[C@@H]1CNCCN1CCc1cccc2ccccc12 -0.31%
Cc1cccc(NS(=O)(=O)c2ccc(C(=O)NCC3CCCO3)cc2)c1C (stereo not given) 2.28%
CN(C)c1nc(C(N)=O)nc(N2CCOCC2)n1 0.62%
Cc1cc(C)n(CCCNC(=O)CN(C)S(=O)(=O)c2ccc(Cl)cc2)n1 -0.89%
Cc1oc(-c2ccccc2Cl)nc1CSCC(=O)O 2.04%
Cc1ccc(-c2nc(CSCC(=O)N3CCCC3)c(C)o2)cc1 20.2%
Cc1ccc(Nc2nc(=O)c3cccnc3s2)cc1 4.1%
O=c1nc(Nc2ccc(OCc3ccccc3)cc2)sc2ncccc12 43.1%
CC(=O)c1cccc(Nc2nc(=O)c3cccnc3s2)c1 -1.05%
CC(=O)c1ccc(Nc2nc(=O)c3cccnc3s2)cc1 -0.53%
O=C(O)CSc1nnc(COc2ccc(Br)cc2)n1-c1ccccc1 1.47%
COC(=O)c1sccc1S(=O)(=O)N1CCCC(N(C)CCc2ccccn2)C1 (stereo not given) -0.75%
O=C1c2ccccc2C(=O)N1CCCCN(C(=O)c1cccc([N+](=O)[O-])c1)c1ccc(Cl)cc1 60.5%
O=C1c2ccccc2C(=O)N1CCCCN(C(=O)c1ccc(Cl)s1)c1ccc(Cl)cc1 42.2%
O=C(c1cc2ccccc2oc1=O)N(c1ccc(Cl)cc1)C1C=CS(=O)(=O)C1 (stereo not given) 1.15%
Cc1ccc(N(CCCCN2C(=O)c3ccccc3C2=O)C(=O)c2ccc(Cl)s2)cc1 44.1%
O=C1c2ccccc2C(=O)N1CCCCN(C(=O)c1cc([N+](=O)[O-])cc([N+](=O)[O-])c1)c1ccc(Cl)cc1 46.5%
CCN(C(=O)c1cc2ccccc2oc1=O)c1ccccc1 0.2%
CN(Cc1ccccc1)C(=O)N[C@@H](Cc1ccccc1)C(=O)O 0.64%
COc1cccc(CCc2nnc(CCC(=O)NC(C)c3c(C)nn(C)c3C)o2)c1 (stereo not given) 0.66%
COc1ccc(OC)c(CN2CCN(C(=O)c3ccc(F)cc3)CC2)c1 2.45%
CC(C)Cc1nnc(NC(=O)CCC(=O)Nc2ccccc2F)s1 1.44%
Nc1ccc(-c2nc3ccc(C(=O)O)cc3s2)cc1 -1.01%
Nc1ccc(-c2nc3ccc(N)cc3s2)cc1 -1.51%
CCc1n(CC(O)COCC2CC=CCC2)c2ccccc2[n+]1C (stereo not given) 0.73%
O=C(NCc1ccc(F)cc1Cl)C1CCN(S(=O)(=O)N2CCCCC2)CC1 4.02%
Cc1ccc(S(=O)(=O)N(C)C)cc1NC(=O)COC(=O)CCC1CCCCC1 -0.99%
Cc1ccc(C)c(NC(=O)CN(C)C(=O)c2ccc(-c3cccc(C(F)(F)F)c3)o2)c1 0%
Clc1ccc(OCc2cn3ccccc3n2)c2ncccc12 4.9%
Cc1cccc2nc(COc3ccc4ccccc4c3Br)cn12 8.72%
CCn1c(CNS(=O)(=O)c2ccc(Br)cc2)n[nH]c1=S 0.55%
Cc1[nH]c2ccccc2c1/C=N/NC(=O)c1cccc([N+](=O)[O-])c1 1.07%
Cc1[nH]c2ccccc2c1/C=N/Nc1ccc([N+](=O)[O-])cc1S(=O)(=O)Nc1ccc(Cl)cc1 1.27%
C=CCc1cc(Cl)ccc1OCCCNC(C)CC (stereo not given) 0.05%
